# Measurements from PubChem BioAssay.
# Activity calls are given as the source filed them. Unless noted, how the calls were made is not given here.
# Columns and labels:
# [1] = system: Wnt5a (protein binding on small-molecule microarray); experiment: small molecules binding Wnt5a protein – biophysical, small-molecule microarray, 635/667 nm fluorescence, primary screen (AID 1142); conditions: 635 nm fluorescence, higher = more signal;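 further: fluorescence read at 667 nm with signal to noise per printed feature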
# [2] = ATP-based viability of Huh7 replicon cells – cell-based, CellTiter-Glo luminescence, basal, 48 h, cytotoxicity control for HCV replication inhibitor project, primary screen (AID 1143); conditions: higher = more signal, called active from +8 up or from −8 down;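 further: Huh7 hepatoma cells carrying a hepatitis C replication reporter with no stimulus; test concentration not given here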
# [3] = Pseudomonas biofilm growth suppression – PAO1 strain, BacTiter-Glo luminescence, LB-PBS, primary screen (AID 1144); conditions: P. aeruginosa PAO1 biofilm, 12 h, higher = more signal
# [4] = basal CRE-LacZ reporter activity in PC12 – cell-based, unstimulated, primary screen (AID 1145); conditions: no forskolin, luminescence, 4.5 h, higher = more signal, called active from +8 up or from −8 down
# [5] = forskolin-driven CRE-LacZ activity in PC12 – cell-based, CRE-LacZ reporter, forskolin-stimulated, primary screen (AID 1146); conditions: luminescence, 4.5 h, higher = more signal, called active from +8 up or from −8 down;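 further: PC12 cells with 6xCRE LacZ reporter stimulated by forskolin 10 µM; beta-galactosidase reporter signal reflecting CREB driven transcription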
# [6] = target: Streptavidin (Streptomyces avidinii) (UniProt P22629); experiment: compounds binding control protein streptavidin – biophysical, small-molecule microarray, 635/667 nm fluorescence, artefact control for SMM compound annotation, primary screen (AID 1147); conditions: higher = more signal;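 further: signal reflects streptavidin binding to arrayed compounds as a control protein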
# Streptavidin (Streptomyces avidinii), sequence (P22629 whole entry, looked up): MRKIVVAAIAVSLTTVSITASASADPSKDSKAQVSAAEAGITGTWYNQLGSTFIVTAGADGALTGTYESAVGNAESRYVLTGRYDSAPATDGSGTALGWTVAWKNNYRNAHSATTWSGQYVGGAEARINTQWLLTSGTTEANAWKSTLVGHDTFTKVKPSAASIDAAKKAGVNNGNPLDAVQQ
# [7] = probe aInhba binding on compound microarray – biochemical, small-molecule microarray, 635/667 nm fluorescence, primary screen (AID 1148); conditions: higher = more signal;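 further: score merges 667nm spot fluorescence with signal-to-noise for antibody binding to printed compounds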
# [8] = target: Torsin-1A (Homo sapiens) (UniProt O14656); experiment: TOR1A wild-type binding on microarray – cell lysate, small-molecule microarray, lysate, 635/667 nm, primary screen (AID 1149); conditions: COS7 hTOR1A-WT lysate, 635 nm fluorescence, higher = more signal
# Torsin-1A (Homo sapiens), sequence (O14656 whole entry, looked up): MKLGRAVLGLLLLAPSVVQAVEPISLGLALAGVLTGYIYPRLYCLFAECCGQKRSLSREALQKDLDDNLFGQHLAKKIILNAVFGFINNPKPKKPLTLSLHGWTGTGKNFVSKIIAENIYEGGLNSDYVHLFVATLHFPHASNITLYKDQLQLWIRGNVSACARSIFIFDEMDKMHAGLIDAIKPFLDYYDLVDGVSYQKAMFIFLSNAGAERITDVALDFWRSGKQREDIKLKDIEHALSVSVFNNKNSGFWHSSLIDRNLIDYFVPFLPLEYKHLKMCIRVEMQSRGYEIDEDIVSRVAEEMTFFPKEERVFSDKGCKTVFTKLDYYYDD
# [9] = target: Torsin-1A (Homo sapiens) (UniProt O14656); experiment: torsin A mutant lysate binding on microarrays – cell lysate, small-molecule microarray, COS7 lysate, 635/667 nm fluorescence, primary screen (AID 1150); conditions: COS7 hTOR1A mutant lysate, 635 nm fluorescence, higher = more signal;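 further: score pools 667 nm emission and signal to noise measuring lysate protein binding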
# [10] = system: Sonic hedgehog protein (Shh); experiment: Sonic hedgehog microarray binding compounds – biochemical, small-molecule microarray, 635/667 nm fluorescence, primary screen (AID 1151); conditions: 635 nm fluorescence, higher = more signal;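 further: Shh protein binding to compounds spotted on small-molecule microarray slides; score combines spot fluorescence intensity with signal-to-noise across triplicate slides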
# [11] = optical density shifts of acrAB sulA E. coli – strain DRC41, OD650, 48 h, E. coli filamentation inducer project, primary screen (AID 1152); conditions: higher = more signal, called active from +8 up or from −8 down;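 further: E. coli MC1000 strain DRC41 lacking acrAB efflux pump and sulA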
# [12] = probe aLefty1 binding on compound microarray – biochemical, small-molecule microarray, 635/667 nm fluorescence, primary screen (AID 1153); conditions: higher = more signal;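 further: score merges spot fluorescence with signal-to-noise ratio from the scanned slide images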
# [13] = plasmodial surface anion channel blockers, osmotic lysis – cell-based, P. falciparum Indochina, OD700, 1 h, primary screen (AID 1154); conditions: P. falciparum Indochina infected RBC osmotic lysis, higher = more signal, called active from +8 up or from −8 down
# [14] = plasmodial surface anion channel blockers, osmotic lysis – cell-based, P. falciparum Indochina, OD700, 2 h, primary screen (AID 1155);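 further: lysis reports solute entry through the parasite surface anion channel PSAC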; conditions: P. falciparum Indochina infected erythrocytes, higher = more signal, called active from +8 up or from −8 down
# [15] = changes in parasitized red cell lysis, either direction – P. falciparum Indochina, OD700, 3 h, PSAC antagonist project, primary screen (AID 1156); conditions: P. falciparum-infected erythrocytes, osmotic lysis, higher = more signal, called active from +8 up or from −8 down
# [16] = plasmodial surface anion channel blockers, osmotic lysis – cell-based, P. falciparum Indochina, OD700, 18 h, primary screen (AID 1157); conditions: P. falciparum Indochina infected erythrocytes, osmotic lysis OD700, 18 h; higher = more signal, called active from +8 up or from −8 down
# [17] = S6 kinase pathway phospho-S6 level changes – cell-based, A549, cytoblot, luminescence, serum-stimulated, primary screen (AID 1158); conditions: 5 h, higher = more signal;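 further: serum-stimulated A549 lung adenocarcinoma cells; signal is phosphorylated S6 detected by cytoblot immunostaining with HRP secondary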
# [18] = target: NADPH oxidase 2 (Homo sapiens) (UniProt P04839); experiment: compounds shifting NOX2 Amplex Red fluorescence – cell-based, HEK293-NOX2, PMA-stimulated, NOX inhibitor project, primary screen (AID 1159); conditions: 45 min, higher = more signal, called active from +8 up or from −8 down; further: test concentration not given here
# NADPH oxidase 2 (Homo sapiens), sequence (P04839 whole entry, looked up): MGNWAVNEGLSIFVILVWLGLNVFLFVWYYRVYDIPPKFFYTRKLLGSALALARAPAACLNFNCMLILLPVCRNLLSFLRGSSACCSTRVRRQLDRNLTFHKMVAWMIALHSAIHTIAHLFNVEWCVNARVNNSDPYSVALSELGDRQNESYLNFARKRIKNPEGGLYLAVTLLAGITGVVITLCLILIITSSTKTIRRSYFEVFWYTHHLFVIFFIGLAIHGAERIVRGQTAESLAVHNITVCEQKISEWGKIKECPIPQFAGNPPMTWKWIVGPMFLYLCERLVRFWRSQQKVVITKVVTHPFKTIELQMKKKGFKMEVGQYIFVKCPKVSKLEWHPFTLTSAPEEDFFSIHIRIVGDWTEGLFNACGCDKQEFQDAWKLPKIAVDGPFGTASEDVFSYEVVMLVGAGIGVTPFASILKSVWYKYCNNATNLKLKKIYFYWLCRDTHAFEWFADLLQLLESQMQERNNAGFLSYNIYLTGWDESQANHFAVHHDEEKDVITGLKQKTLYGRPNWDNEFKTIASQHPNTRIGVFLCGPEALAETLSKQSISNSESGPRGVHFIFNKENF
# [19] = target: NADPH oxidase 4 (Homo sapiens) (UniProt Q9NPH5); experiment: compounds shifting NOX4 Amplex Red fluorescence – cell-based, HEK293-NOX4, tetracycline-induced, NOX inhibitor project, primary screen (AID 1160); conditions: HEK293-NOX4, Amplex Red H2O2 fluorescence, 45 min; higher = more signal, called active from +8 up or from −8 down
# NADPH oxidase 4 (Homo sapiens), sequence (Q9NPH5 whole entry, looked up): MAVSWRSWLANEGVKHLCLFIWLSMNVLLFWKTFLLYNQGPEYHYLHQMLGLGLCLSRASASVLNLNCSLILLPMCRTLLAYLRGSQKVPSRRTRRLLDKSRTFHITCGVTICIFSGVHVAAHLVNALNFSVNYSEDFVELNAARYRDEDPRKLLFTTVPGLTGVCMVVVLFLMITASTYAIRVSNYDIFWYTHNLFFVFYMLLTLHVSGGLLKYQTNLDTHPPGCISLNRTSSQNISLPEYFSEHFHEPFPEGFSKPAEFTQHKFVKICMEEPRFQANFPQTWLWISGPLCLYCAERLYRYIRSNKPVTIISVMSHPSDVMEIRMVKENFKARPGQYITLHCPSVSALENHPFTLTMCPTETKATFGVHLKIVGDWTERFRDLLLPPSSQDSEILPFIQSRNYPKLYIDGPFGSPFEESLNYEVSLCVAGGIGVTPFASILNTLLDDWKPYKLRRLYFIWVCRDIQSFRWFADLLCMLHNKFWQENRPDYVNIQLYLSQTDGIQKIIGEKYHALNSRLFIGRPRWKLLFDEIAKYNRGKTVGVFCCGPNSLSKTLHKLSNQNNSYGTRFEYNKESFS
# [20] = target: NADPH oxidase 5 (Homo sapiens) (UniProt Q96PH1); experiment: compounds shifting NOX5 Amplex Red fluorescence – cell-based, HEK293-NOX5, NOX inhibitor project, primary screen (AID 1161); conditions: HEK293-NOX5, ionomycin, 45 min, higher = more signal
# NADPH oxidase 5 (Homo sapiens), sequence (Q96PH1 whole entry, looked up): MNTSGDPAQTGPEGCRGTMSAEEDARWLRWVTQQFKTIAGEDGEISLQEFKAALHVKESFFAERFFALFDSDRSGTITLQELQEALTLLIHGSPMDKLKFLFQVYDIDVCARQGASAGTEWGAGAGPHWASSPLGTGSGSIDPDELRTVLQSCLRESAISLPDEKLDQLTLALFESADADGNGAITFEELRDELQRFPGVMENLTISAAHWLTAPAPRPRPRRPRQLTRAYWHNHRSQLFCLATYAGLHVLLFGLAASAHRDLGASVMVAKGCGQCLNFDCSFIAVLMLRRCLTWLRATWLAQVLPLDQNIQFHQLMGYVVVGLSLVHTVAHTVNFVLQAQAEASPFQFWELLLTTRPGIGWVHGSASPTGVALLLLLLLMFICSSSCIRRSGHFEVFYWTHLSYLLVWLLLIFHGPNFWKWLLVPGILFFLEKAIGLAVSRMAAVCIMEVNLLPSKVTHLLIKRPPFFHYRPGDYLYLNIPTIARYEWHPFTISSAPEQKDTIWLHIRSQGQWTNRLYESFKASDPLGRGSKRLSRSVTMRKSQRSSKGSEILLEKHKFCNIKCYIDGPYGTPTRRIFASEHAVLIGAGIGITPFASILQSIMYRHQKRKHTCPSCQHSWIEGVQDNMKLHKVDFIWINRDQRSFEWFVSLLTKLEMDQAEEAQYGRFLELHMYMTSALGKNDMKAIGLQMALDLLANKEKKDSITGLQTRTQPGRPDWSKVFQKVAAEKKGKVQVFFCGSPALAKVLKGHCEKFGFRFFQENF
SMILES,composite z-score [1],z-score [2],z-score [3],z-score [4],z-score [5],composite z-score [6],composite z-score [7],composite z-score [8],composite z-score [9],composite z-score [10],z-score [11],composite z-score [12],z-score [13],z-score [14],z-score [15],z-score [16],z-score [17],z-score [18],z-score [19],z-score [20]
CCOC(=O)[C@H](CC(C)C)NC(=O)CCC1CC(OC(=O)NCCc2ccc(F)cc2)CC2(CCCC(COC(=O)NCc3ccccc3)O2)O1 (stereo not given in full),0.371,-4.31 (inactive),-0.568 (inactive),0.199 (inactive),0.659 (inactive),0.255,-0.226,1.47,0.154,1.86,-1.06 (inactive),0.0536,3.44 (inactive),-1.22 (inactive),1.39 (inactive),-1.42 (inactive),1.78,-0.945 (inactive),-0.797 (inactive),-2.24
COCCCNC(=O)[C@@]1(Sc2ccc(C)cc2)CC(=O)N(Cc2ccccc2)[C@@H]1c1ccc(CO)cc1I,0.129,-1.25 (inactive),0.501 (inactive),-0.232 (inactive),1.48 (inactive),-0.684,0.106,0.234,0.0773,-0.772,0.613 (inactive),0.337,4.55 (inactive),0.831 (inactive),0.533 (inactive),0.377 (inactive),0.505,1.26 (inactive),-0.666 (inactive),1.26
O=C1[C@H]2[C@H]3[C@H](O)[C@H](O)CC(=NOCc4ccccc4)[C@@H]3CC[C@H]2C(=O)N1Cc1ccccc1,-0.0408,0.0627 (inactive),0.76 (inactive),0.155 (inactive),0.663 (inactive),0.336,-0.128,-0.0549,0.282,0.84,0.569 (inactive),-0.147,0.124 (inactive),0.321 (inactive),0.0319 (inactive),0.627 (inactive),-0.618,-0.85 (inactive),0.433 (inactive),0.326
CO[C@@H]1COC(=O)[C@@H]2CCCN2C(=O)[C@@H](C)COC(=O)[C@H](COCc2ccccc2)NC(=O)CC=C[C@H]1C,-0.127,-0.388 (inactive),-0.623 (inactive),-0.799 (inactive),0.435 (inactive),0.107,-0.172,0.999,0.121,0.731,-2.21 (inactive),-0.111,0.553 (inactive),0.367 (inactive),1.29 (inactive),0.441 (inactive),-0.493,-0.363 (inactive),-0.643 (inactive),-0.159
N#Cc1ccc(NN2C(C(O)c3cc(C(F)(F)F)cc(C(F)(F)F)c3)C=CC3C(=O)N(c4ccccc4)C(=O)C32)cc1 (stereo not given),0.261,-2.24 (inactive),-0.875 (inactive),0.822 (inactive),-0.389 (inactive),1.39,0.231,1.43,1.06,-0.0099,-1.54 (inactive),0.0971,4.78 (inactive),2.32 (inactive),-3.13 (inactive),1.54 (inactive),-1.07,-1.19 (inactive),-3.23 (inactive),-1.4
COC(=O)[C@H](C)NC(=O)CCC1CC(OC(=O)NCc2ccc3c(c2)OCO3)CC2(CCCC(COC(=O)NCCOc3ccccc3)O2)O1 (stereo not given in full),0.12,-1.55 (inactive),-1.53 (inactive),-0.349 (inactive),-0.422 (inactive),0.607,-0.128,0.248,0.492,1.67,-0.638 (inactive),-0.414,-1.1 (inactive),-0.123 (inactive),-0.409 (inactive),-0.323 (inactive),1.48,-0.245 (inactive),0.758 (inactive),0.214
Cc1ccc(C2CC=C(C(=O)O)CN2S(=O)(=O)c2ccc(C)cc2)cc1 (stereo not given),0.212,0.0273 (inactive),-0.119 (inactive),-0.378 (inactive),0.707 (inactive),0.169,-0.024,0.427,0.426,-0.065,-1.29 (inactive),-0.0294,1.26 (inactive),0.838 (inactive),0.927 (inactive),0.98 (inactive),-0.51,-0.446 (inactive),-1.44 (inactive),0.321
CCOC(=O)NN=C1C[C@@H](O)[C@@H](O)[C@@H]2[C@@H]3C(=O)N(C4CCCCC4)C(=O)[C@@H]3CC[C@@H]12,0.133,0.392 (inactive),0.471 (inactive),0.16 (inactive),0.366 (inactive),0.132,-0.0987,0.597,0.726,0.0717,-0.0671 (inactive),-0.147,1.61 (inactive),0.0554 (inactive),-1.02 (inactive),-0.039 (inactive),0.492,-0.000129 (inactive),0.328 (inactive),-0.121
